In all, about 340,000 compounds went through this assay and about 12,000 (3.5%) were called active. A call without a number means that no potency is given here. Not shown: some 18% with an inconclusive outcome. The full list was thinned out, with actives kept by preference. Unmarked numbers belong to inactive results. Calls follow the shape of the dose curve; as a rule, active = well fitted inhibition curve with a large enough effect; inconclusive = small, poorly fitted or top-dose-only effect, or another doubt; inactive = no such curve, though single readings can be large or run the other way.

The assay in a line: qHTS Assay for Inhibitors of Hepatitis C Virus (HCV). Particulars: Huh7.5.1 HCVcc-Cre infection, luciferase reporter, 44 h; series mostly up to 41.8 µM. An excerpt: Hepatitis C virus (HCV) infects about 200 million people in the world. Many infected people progress to chronic liver disease including cirrhosis with a risk of developing liver cancer. To date, there is no effective vaccine for hepatitis C. Current therapy based on interferon is only effective in about half of the patients and is associated with significant adverse effects. The fraction of people with HCV who can complete a successful treatment is estimated to be no more than 10 percent. Recent development of direct-acting antivirals against HCV, such as protease and polymerase inhibitors, is promising but still requires combination with peginterferon and ribavirin for maximal efficacy. In addition, these agents are associated with high rate of resistance and many have significant side effects. Due to the lack of a culture system for infectious HCV, the search for new HCV drugs has been greatly hampered. […] High-throughput screening (HTS) with an infectious HCV system would cover the complete spectrum of potentially druggable targets in all stages of HCV lifecycle, and would have more biological relevance than other cell-based assays. Moreover, targeting several key processes in the viral life cycle may not only increase antiviral efficacy; more importantly, it may also reduce the capacity of the virus to develop resistance to the compound. The goal of this project is to identify novel HCV inhibitors as new therapies for hepatitis C, using a highly sensitive and specific assay platform which is based on a HCV infectious cell culture system established in the laboratory and adapted for high-throughput HCV drug screen. NIH Chemical Genomics Center [NCGC] NIH Molecular Libraries Probe Centers Network [MLPCN] MLPCN Grant: MH095511 Assay Submitter (PI): Jake Liang, NIDDK
The assay will start with plating 1,000 cells/well in 3 µL volume and culture for 4 h. Then 23 nL of compounds from the library collection will be added to each well, followed by adding 2.5 µL of HCVcc-Cre virus (~ 0.5 moi) and further cultured for 44 h before the luciferase assay. A volume of 4.5 µL luciferase substrates will be added to each well and the plates will be incubated at room temperature for 15 min. and then read for 15 sec. for the luciferase activity
On the technique in general: Quantitative high-throughput screening tests each substance at several concentrations.
Consider `COC(=O)CNS(=O)(=O)c1ccc(OC)cc1`, for which the Potency entry was “inactive”.
To `O=C(NC(=S)Nc1ccc(S(=O)(=O)N2CCOCC2)cc1)c1ccccc1[N+](=O)[O-]` belongs “inactive”.
For the compound `Cc1ccc(N2CC(C(=O)Nc3cc(Cl)ccc3-n3cncn3)CC2=O)cc1` (stereo not given), the Potency result was “inactive”.
To `CCc1ccc(CNC(=O)C2CCN(c3nnc(C)c4c(C)n(-c5ccc(C)cc5)nc34)CC2)cc1` belongs 8.91 µM (active); to `CCOC(=O)c1cc(-c2ccccc2C)n(Cc2cc(C)no2)n1`, “inactive”; to `COc1ccc(S(=O)(=O)N(CC(=O)N/N=C/c2ccccc2C(=O)O)c2ccccc2OC)cc1`, “inactive”.
Under `CCN(CC)S(=O)(=O)c1ccc(OC)c(NC(=O)CCc2c(C)noc2C)c1` stands “inactive”.
Under `CCN(CC)C(=O)c1nc[nH]c1C(=O)N(C)Cc1ccccc1` stands “inactive”; under `O=C1CCC/C=C\C[C@@H](CC(=O)N(CCO)Cc2ccccc2)C(=O)NCCO1`, “inactive”; under `CCC(C)C1(C2CCCC2)NC(=O)NC1=O` (stereo not given), “inactive”.
For `c1csc(-c2cn3c(n2)SCC3)c1`, the Potency result is “inactive”.
To `Cc1ccc(C(=O)N/C(=C/c2ccc(-c3cccc([N+](=O)[O-])c3)o2)C(=O)NCCCN(C)C)cc1` belongs 11.2 µM (active); to `COc1ccc(N2CCN(S(=O)(=O)c3ccc4c(c3)NC(=O)C(C)C(=O)N4)CC2)cc1` (stereo not given), “inactive”.
Under `O=C(C(c1ccccc1)c1ccccc1)N1CCN(CC(O)COc2ccccc2)CC1` (stereo not given) stands “inactive”.
Under `CCCCOC(=O)Cn1c(=O)n(CC(=O)OCCCC)c2cc(C)ccc21` stands “inactive”.
With `CCOC(=O)c1cnc2nc(SCc3ccccc3Cl)[nH]n2c1=O`, the Potency entry is “inactive”.
To `Cc1ccc(NC(=O)c2csc3c2CCCC3)cc1` belongs “inactive”.
To `CC1CCCN(C(=O)Cn2c(=O)oc3cc(S(=O)(=O)N4CCCCC4C)ccc32)C1` (stereo not given) belongs “inactive”; to `O=C(CC1SCCNC1=O)Nc1ccc(Cl)c(Cl)c1` (stereo not given), “inactive”.
As to `Cc1cc(-c2cccs2)nc(-n2cccc2)n1`, the Potency is 5.01 µM (active).
To `Cc1cc(C)c2nc(N3CCCC3)c(C#N)cc2c1` belongs “inactive”.
For the compound `O=C(Nc1ccncc1)c1ccc(Cl)c([N+](=O)[O-])c1`, the Potency entry was “inactive”.
Take `CCOC(=O)[C@H]1[C@H]2COc3ccc(Br)cc3[C@@H]2N2C(=O)CN(C)C(=O)[C@@]12C`: the Potency entry was “inactive”.
Take `COc1ccc(-n2nc3c(N4CCC(C(=O)NCc5ccccc5)CC4)nnc(C)c3c2C)cc1`: the Potency entry was “inactive”.
To `CC(=O)Nc1cccc(NC(=O)c2ccc3c(c2)CCN3S(C)(=O)=O)c1` belongs “inactive”.
As for `CCN(CC)S(=O)(=O)c1ccc(NC(=O)c2cnc(C)cn2)cc1`, the Potency result was “inactive”.
Regarding `COc1ccccc1C(=O)NCCC(=O)NC1=NCCS1`, the Potency entry was “inactive”.
To `CCOC(=O)c1ccc(NC(=O)Cn2cnc3cc(C)c(C)cc32)cc1` belongs 3.55 µM (active); to `O=C(Nc1ccc2nc3n(c(=O)c2c1)CCCCC3)c1ccccc1Cl`, “inactive”.
To `CCOc1cc(/C=N/Nc2cc(C)nc3ccc(C)cc23)ccc1O` belongs 10 µM (active); to `CCOC(=O)c1sc(N)c(C#N)c1COC(=O)C1=COCCO1`, “inactive”.
To `Cc1noc(C)c1S(=O)(=O)N(C)C[C@H]1Oc2ccc(NC(=O)C3CCCCC3)cc2C(=O)N([C@H](C)CO)C[C@@H]1C` belongs “inactive”; to `CC1CN(Cc2ccco2)C(=S)N(c2ccccc2)C1=O` (stereo not given), “inactive”.
For `CCOC(=O)c1ccccc1OC(=O)Oc1ccccc1C(=O)OCC`, the Potency entry is “inactive”.
Under `Cc1ccc(-c2nn(-c3ccc(F)cc3)cc2C(=O)NCC(c2cccs2)N2CCOCC2)cc1` (stereo not given) stands “inactive”; under `CC(C)c1cc(C(=O)O)n[nH]1`, “inactive”.
With `CN(c1cccc(NC(=O)c2ccc(CN3CCc4ccccc4C3)cc2)c1)S(C)(=O)=O`, the Potency was 11.2 µM (active).
To `O=C1CC(c2ccccc2)C(=O)N2C(=O)CC(c3ccccc3)C(=O)N12` (stereo not given) belongs “inactive”; to `Cc1cc(Nc2ccccc2)n(CCC#N)n1`, “inactive”; to `N#Cc1c(-c2ccccc2)c(-c2ccccc2)n[nH]c1=O`, “inactive”.
Under `COc1cccc(CN(C)CC(=O)Nc2ccccc2C(=O)Nc2ccccc2)c1` stands “inactive”; under `Oc1ccc(Br)cc1/C=N/Nc1ccccn1`, 3.55 µM (active).
To `CC(=O)c1ccc(NC(=O)CSc2nc3ccccc3c(=O)n2CCCN2CCOCC2)cc1` belongs “inactive”.
In the case of `CCC1(C)Cc2c(sc3nnn(CC(=O)Nc4ccc(Cl)cc4)c(=O)c23)CO1` (stereo not given), the Potency is 11.2 µM (active).
In the case of `CN(C)CC(O)COc1ccc(C(C)(C)c2ccc(OCC(O)CN(C)C)cc2)cc1` (stereo not given), the Potency is 10 µM (active).
To `COc1ccc(C(=O)OCC(=O)Nc2ccc3[nH]c(=O)[nH]c3c2)c(OC)c1OC` belongs “inactive”.
Under `Cc1cc(C)c[n+](-c2nc3ccccc3nc2[N-]S(=O)(=O)c2cccs2)c1` stands “inactive”; under `c1ccc(Nc2nc(N3CCOCC3)c3ccccc3n2)cc1`, 11.2 µM (active).
To `COc1ccccc1N1CCN(c2nc(C)cc(=O)[nH]2)CC1` belongs “inactive”; to `CC(=NNC(=O)c1ccc2nc[nH]c2c1)c1ccc(Br)cc1`, “inactive”.

(Values after PubChem BioAssay AID651820 (National Center for Advancing Translational Sciences (NCATS), 2012).)
